Source: PubChem
Only some compounds are listed: those with a hit (about 19% of all), similar ones and a draw of the others.
HT1080 IDH1KD tx = qHTS for induction of synthetic lethality in tumor cells producing 2HG: qHTS for the HT-1080-IDH1KD cell line | HT-1080 IDH1 knockdown viability, ATP luminescence, 48 h | Potency, µM (doses to about 46.1 µM), actives largely listed as cytotoxic | 360,000 tested, 2% active | AID 686971, 2013
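Assay cells: HT-1080 with IDH1 knockdown, 750 per well, RPMI/5% FBS. Exposure: 48 h at 37 °C following 2 h pre-incubation. Read: CellTiter-Glo luminescence; fitted concentration-response, curve class assigned.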
IL1B secr inh = qHTS for Inhibitors of Inflammasome Signaling: IL-1-beta AlphaLISA Primary Screen; THP-1 LPS/ATP IL-1B secretion, AlphaLISA, 16 h; hits give low values; 360,000 tested, 4.7% active; activity change, % at 57.5 µM; in the data active = activity change below about -50%; inconclusive = mostly about -30% to -49%
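THP-1 cells pretreated 1 hr with compounds (up to 57.5 uM final), then stimulated with LPS (250 ng/mL final) plus ATP (1.25 mM final); secreted IL-1B measured by AlphaLISA after 16 hr, decreased signal indicating inhibition.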
TDP1 cell noCPT = qHTS for Inhibitors of human tyrosyl-DNA phosphodiesterase 1 (TDP1): qHTS in cells in absence of CPT | DT40 Tdp1-/- hTDP1 cells, no CPT, ATP luminescence, 48 h | Potency, µM (titrated, usually from 46.2 µM), most hits filed as inhibitors | 420,000 tested, 15% active | AID 686978, 2013; also: nearly all actives have a fitted effect of over 55% in size
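Cells were dispensed at 400 per well, compounds added by pin tool, plates incubated ≥48 hr at 37 °C, then CellTiter-Glo added for 30 min at room temperature before luminescence reading. Line: DT40 Tdp1-/- complemented with hTDP1; camptothecin omitted.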
HT1080-NT tox = qHTS for induction of synthetic lethality in tumor cells producing 2HG: qHTS for the HT-1080-NT fibrosarcoma cell line; HT-1080-NT fibrosarcoma viability, CellTiter-Glo ATP luminescence, 48 h; Potency, µM (titrated, usually from 46.1 µM), usual class: cytotoxic; 360,000 tested, 1.6% active; AID 686970, 2013;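 also: NT is the 2HG producing partner of a matched IDH1 knockdown line; nearly all actives have a fitted effect of over 55% in size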
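Fibrosarcoma NT cells, 750 per well in 5% FBS RPMI, were exposed to compound for 48 hours. Viability: CellTiter-Glo luminescence.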
DT40 TDP1 CPT = qHTS for Inhibitors of human tyrosyl-DNA phosphodiesterase 1 (TDP1): qHTS in cells in presence of CPT. 420,000 tested, 12% active. AID 686979, 2013. Potency, µM (highest dose often 46.2 µM), hits mostly inhibitors. chicken DT40 Tdp1-/-;hTDP1 cells + 20 nM CPT, ATP luminescence, 48 h; also: nearly all actives have a fitted effect of over 55% in size
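Cell growth measured by CellTiter-Glo luminescence after a minimum 48 h, 37 C compound exposure with 20 nM CPT in Tdp1-knockout DT40 cells stably expressing hTDP1, seeded 400/well; qHTS titration format.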
Hits are given with their value; i = inactive; ? = inconclusive; nt = no result shown; [ ] = remark or other dose. Unless noted, calls follow the shape of the dose curve; as a rule, active = well fitted curve in the direction sought with a large enough effect; inconclusive = small, poorly fitted or top-dose-only effect, or another doubt; inactive = no such curve, though single readings can be large; an effect the other way counts as inactive or inconclusive.

SMILES	HT1080 IDH1KD tx	IL1B secr inh	TDP1 cell noCPT	HT1080-NT tox	DT40 TDP1 CPT
CN1CCN(CCCN(Cc2cccs2)C(=S)Nc2ccc(Cl)cc2)CC1	i	-65.0	?	i	?
COc1cccc(C(=O)C(CCC#N)c2ccccc2)c1 (configuration not stated)	i	i	?	i	i
CCOC(=O)c1c(C)[nH]c(C(=O)OCc2csc(CC(=O)Nc3ccccc3C)n2)c1C	i	i	13µM	i	16.4µM
CC1CN(Cc2c(O)ccc3c(=O)c(-c4ccccc4)coc23)CC(C)O1 (configuration not stated)	i	i	i	i	i
Cc1cc(-c2nnc3sc(-c4ccc(Cl)cc4Cl)nn23)n[nH]1	i[9.24 µM]	?	?	i	?
CCC/C=C1/CCCOC(C(=O)NCc2ccc(S(C)(=O)=O)cc2)(C(F)(F)F)C1 (configuration not stated)	i	i	i	i	i
COc1ccccc1OCc1nnc(SCC(=O)Nc2nnc(C3CC3)s2)n1C	i	i	?	i	i
Cc1noc(C)c1COc1ccccc1C(=O)N(C)Cc1ccc(F)cc1	i	i	?	i	?
Cc1ccccc1-c1noc(-c2ccc(N3CCCCC3)c([N+](=O)[O-])c2)n1	nt	nt	12µM	nt	?
Cc1cc(=O)oc2cc(OCc3ccc(S(=O)(=O)N4CCOCC4)cc3)ccc12	i	i	29µM	i	?
Cc1cccc(C(=O)N2CCC(=O)N([C@H](COCc3cccc(C(F)(F)F)c3)Cc3ccccc3)CC2)c1	?	i	16.4µM	?	?
CC(=O)Nc1ccc(S(=O)(=O)NCCCCNS(=O)(=O)c2ccc(NC(C)=O)cc2)cc1	i	i	i	i	i
CCCCc1c(O)nc(SCC(=O)N2CCOCC2)n(-c2ccc(C)cc2)c1=O	i	i	?	i	i
CCN(CC(=O)Nc1cccc(OC)c1)CC(=O)Nc1ccc(Br)c(C)c1	?	-68	i	?	?
C=C1[C@@H](O)[C@H](Cc2ccccc2)N(Cc2ccccc2Br)S1(=O)=O	23µM	-102	18µM	?	21µM
CC1CCCC=CC2CC(OC(=O)CN(C)C)CC2C(O)C=CC(=O)O1 (configuration not stated)	0.0291µM	i	1.03µM	?	0.92µM
C=CCN(CC=C)C(=S)NC(=O)c1ccc(OC)cc1	i	i	5.17µM	i	14.6µM
CCCNC(=O)C1(C)CCN(Cc2ccc(OCc3ccccc3)cc2)C1 (configuration not stated)	i	i	18µM	i	23µM
CCCCCC(=O)N1C[C@@H](n2cc(C3CC3)nn2)[C@H](O)C[C@@H]1c1ccc(OC)cc1	i	i	?	i	?
COc1cccc(-c2nnc(-c3ccco3)o2)c1	i	i	29.1µM	i	?
O=C(O)C(Cc1ccc(F)cc1)c1ccccc1 (configuration not stated)	i	i	i	i	i
COc1ccc(NC(=O)C(c2ccc(OC)cc2)n2c(=O)c(-c3ccco3)nc3ccccc32)cc1 (configuration not stated)	i	i	?	i	?
O=C(NCCCN1CCOCC1)c1cc(S(=O)(=O)N2CCCCC2)ccc1Cl	i	i	i	i	i
C/C(=N/NC(=O)c1cccs1)c1ccc(NC(=O)COc2ccc(Cl)cc2)cc1	i	i	i	i	?
CCCC(=O)Nc1nnc(CC(=O)N2CCCC2)s1	i	i	i	i	i
SMILES	HT1080 IDH1KD tx	IL1B secr inh	TDP1 cell noCPT	HT1080-NT tox	DT40 TDP1 CPT
CC(=O)Nc1ccc(NC(=O)c2ccc(COc3ccc(Cl)cc3Cl)o2)cc1	nt	nt	16.4µM	nt	16.4µM
CC(CC(=O)Nc1ccc2c(c1)c(=O)n(C)n2-c1ccccc1F)c1ccccc1 (configuration not stated)	4.1µM	i	5.8µM	7.3µM	6.5µM
CC(C)(CN1CCN(C(c2ccccc2)c2ccccc2)CC1)NS(=O)(=O)c1ccccc1	i	i	16µM	i	23µM
COc1ccc(CNC(=O)c2cc3cccc4c3n2CC(C)S4)c(OC)c1 (configuration not stated)	nt	nt	5.17µM	nt	9.2µM
Cc1cc(O)cc(C)c1NS(=O)(=O)c1ccc2ccccc2c1	i	i	26µM	i	?
CCCCNC(=O)C1=C(N)C(C(=O)Nc2ccc(C)c(S(=O)(=O)N3CCCCC3)c2)SC1=Nc1ccc(C)cc1C (configuration not stated)	i	i	23µM	i	23µM
COc1ccccc1C(=O)OCc1cc(=O)n2nc(C(C)C)sc2n1	nt	nt	i	nt	i
O=C(CSc1ccc(-c2ccccc2)nn1)NCc1ccco1	i	i	i	i	i
NC(=O)COc1ccc(NC(=O)CC23CC4CC(CC(C4)C2)C3)cc1	i	i	i	i	i
O=[N+]([O-])c1cccnc1S(=O)(=O)c1ccccc1	18µM	-97	0.82µM	12µM	0.92µM
CCCCOc1ccc(OCCCC)c2c1NC1(N2)C(=O)N(C(C)=O)c2ccccc21	i	i	?	i	i
Cc1sc2ncn(CC(=O)NCCCC(=O)Nc3ccc(C(C)C)cc3)c(=O)c2c1C	i	i	i	i	i
COC(=O)N/N=C/c1cc(Cl)cc(Cl)c1OCc1ccccc1	i	i	?	i	18µM
CCCNC(=O)c1ccc(N2CCC3(CC2)CC(c2ccccc2)=NO3)c([N+](=O)[O-])c1	i	?	?	i	21µM
C=C1CC(COc2cc(=O)oc3ccccc23)(c2ccccc2)OC1=O (configuration not stated)	5.2µM	-117	1.6µM	16µM	1.2µM
CCn1cc(C(=O)O)c(=O)c2cc(F)c(N3CCNC(C)C3)c(F)c21 (configuration not stated)	nt	nt	?	nt	15µM
COC(=O)/C(=N\Nc1ccccc1)Sc1nnc(-c2ccc(OC)cc2)n1C	i	i	i	i	i
COc1ccc(N2C(=O)CC(Sc3ccccc3C(=O)O)C2=O)c([N+](=O)[O-])c1 (configuration not stated)	i	i	?	i	?
Cc1cc(Cl)c(S(=O)(=O)N2CCSCC2)cc1OCC(=O)NC1CCCCC1	i	-53.6	18.4µM	?	16.4µM
COc1ccc(NC(=O)c2cc(CN3C(=O)c4ccccc4C3=O)ccc2OC)cn1	20.6µM	i	?	?	?
CCCOc1ccc(C(=O)NCC(c2cccs2)N(C)C)cc1OC (configuration not stated)	i	i	i	i	?
COc1cccc(C(=O)Nc2ccccc2N2CCCC2)c1	i	i	?	i	18µM
O=C(Nc1cccc(C(=O)N2CCCc3ccccc32)c1)c1ccccc1	23µM	i	21µM	?	?
CC(O)CNc1ncnc2cc(-c3ccc(F)cc3)sc12 (configuration not stated)	i	?	?	i	?
